Many of the other results were omitted from the sample, so hits are more common in it than they were.
GIRK2 act: GIRK2 channel activators by thallium flux | 34,000 tested, under 10 active | P48051 | HEK293 GIRK2/NPY4 cells, thallium flux fluorescence | activation (% efficacy), % for hits at 37.5 µM;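 active = primary screen hit, no activity in plain HEK293 cells, and in GIRK2-only cells above 5% efficacy rising with concentration; inactive = the rest, including fluorescent compounds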;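 also: efficacy is normalized control-subtracted fluorescence 15 s after thallium addition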
Target sequence (P48051 whole entry, looked up): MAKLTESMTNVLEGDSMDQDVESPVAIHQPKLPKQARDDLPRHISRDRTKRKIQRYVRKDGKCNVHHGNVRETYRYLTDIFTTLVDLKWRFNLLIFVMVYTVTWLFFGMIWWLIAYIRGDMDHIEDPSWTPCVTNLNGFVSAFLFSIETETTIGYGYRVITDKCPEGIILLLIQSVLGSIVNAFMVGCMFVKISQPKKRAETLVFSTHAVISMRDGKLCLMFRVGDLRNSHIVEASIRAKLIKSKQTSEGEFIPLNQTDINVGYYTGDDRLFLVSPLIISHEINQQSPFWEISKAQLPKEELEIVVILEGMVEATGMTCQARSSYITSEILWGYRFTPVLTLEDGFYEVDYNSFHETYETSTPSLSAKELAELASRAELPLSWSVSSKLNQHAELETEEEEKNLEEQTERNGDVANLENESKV
GluA2 TARP mod: modulators of AMPA receptor GluA2-stargazin complexes | 40,000 tested, 3.5% active | calls only at 30 µM | O88602+P19491 | HEK293 GluA2+stargazin, membrane potential dye (FDSS), glutamate EC50; hits were called plate by plate, in both directions;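 active = any of four per-well response measures lying three or more SD from its plate-wide compound average, in either direction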
Active calls of the source: *; i = inactive; . = no result shown; + = active, no number.

SMILES	GIRK2 act	GluA2 TARP mod
CC(C)N1CCc2c(sc(NC(=O)Cc3ccccc3)c2-c2nc3ccccc3s2)C1	.	i
Cc1ccc(S(=O)(=O)N(C)c2c(C)ccc(S(=O)(=O)NCc3ccccc3)c2C)cc1	.	i
COc1nn(C)cc1C(=O)NCC(=O)NCC(F)(F)F	i	i
O=C(NC(=S)Nc1ccc(S(=O)(=O)NC2CCCCC2)cc1)c1cccs1	.	+
CCc1ccc(C(=O)NCC(c2cccn2C)N2CCCCCC2)cc1 (stereo not given)	i	i
COc1ccc(N2CCN(C(=O)c3ccc(S(=O)(=O)N4CCCC4)cc3)CC2)nn1	i	.
CS(=O)(=O)c1ccc(C(=O)Nc2nnc(-c3ccc(Br)s3)o2)cc1	i	i
COc1ccc(NC(=O)c2sccc2S(=O)(=O)N2CCN(c3ccccc3)CC2)cc1Cl	i	i
Cc1ccc(C(CNC(=O)c2ccc([N+](=O)[O-])cc2Cl)N2CCOCC2)cc1 (stereo not given)	i	i
O=C(Nc1ccc(-n2cnnn2)cc1)C1COCC(=O)N1Cc1ccccc1 (stereo not given)	i	i
O=C(NCC(c1ccsc1)N1CCc2ccccc2C1)C1CC1 (stereo not given)	i	+
COc1ccc(Cl)cc1NC(=O)NCCn1nc(-c2ccccc2)ccc1=O	i	i
Cc1cn2c3c(=O)[nH]c(=O)n(C)c3nc2n1CCCN1CCOCC1	i	+
Cc1ccc(S(=O)(=O)N2CCN(c3ccc4nnc(C)n4n3)CC2)cc1C	i	+
CC(=O)N1CCN(c2nnc(SCC(=O)Nc3cc(C)on3)s2)CC1	i	i
O=C(c1cc2ccccc2o1)N(C(=O)N1CCCCC1)c1ccc(Cl)cc1	.	i
CC1CCCCN1c1nc2c(S(=O)(=O)c3ccccc3)nnn2c2ccc(Cl)cc12 (stereo not given)	i	+
CCOc1ccc(C)cc1S(=O)(=O)N1CCN(c2ccccc2OC)CC1	i	.
Cc1ccc(S(=O)(=O)CCCC(=O)N(CCN(C)C)c2nc3c(C)cccc3s2)cc1	i	i
CCOC(=O)COc1ccc2c(=O)c(-c3ccccc3)c(C)oc2c1	.	i
CN1CCN(C(CNC(=O)c2ccc(C(F)(F)F)cc2)c2ccsc2)CC1 (stereo not given)	i	i
O=C(NCCn1ncc2c(N3CCCC3)ncnc21)c1ccc(=O)oc1	.	+
COc1ccc(-n2nc3c(c2NC(=O)C(=O)N2CCCCC2)CS(=O)(=O)C3)cc1	i	i
O=C(NCCCn1nc(-c2ccco2)ccc1=O)Nc1ccc2c(c1)OCO2	i	i
CNS(=O)(=O)c1ccc(C(=O)Nc2cccc(C(F)(F)F)c2)o1	i	+
SMILES	GIRK2 act	GluA2 TARP mod
CC(=O)c1ccc(NC(=O)Cn2c(=O)n(Cc3ccccc3)c(=O)c3nscc32)cc1	i	+
Cc1cc(-c2nnc(NC(=O)c3ccc(S(=O)(=O)N4CCCCC4)cc3)o2)nn1C	i	+
COc1cccc2sc(N(CCCN(C)C)C(=O)c3cc(C)n(C)n3)nc12	i	i
O=C(Nc1ccc(F)cc1F)c1ccc(=O)n(Cc2ccc(C(F)(F)F)cc2)c1	i	+
CN(C)C(CNC(=O)C(=O)Nc1ccc(F)c([N+](=O)[O-])c1)c1cccc2ccccc12 (stereo not given)	i	.
Cn1c(=O)c2c(nc(N3CCOCC3)n2CCSc2nc3ccccc3s2)n(C)c1=O	.	i
Cc1cccc(CC(=O)Nc2ccc3c(c2)CC(=O)N3C)c1	.	i
COc1ccc(OC)c(-c2ccc(=O)n(Cc3ccc([N+](=O)[O-])cc3)n2)c1	i	+
COc1cc([N+](=O)[O-])cc2cc(C(=O)NC(C)c3ccccc3)c(=O)oc12 (stereo not given)	i	i
Cc1cccc(NC2SC(=O)N(Cc3ccccc3)C2=O)c1 (stereo not given)	i	+
COC(=O)c1ccc(NC(=O)c2cc(=O)c(OC)co2)cc1	i	i
CC(=O)c1cccc(NC(=O)c2csc(Nc3ccccc3)n2)c1	i	.
O=C(C1COCC(=O)N1Cc1ccccc1)N1CCC2(CC1)OCCO2 (stereo not given)	i	i
c1coc(-c2nnc(C3CCNCC3)o2)c1	i	i
O=C(NCCNc1ccc(Nc2ccccn2)nn1)c1ncccn1	i	.
Cn1c(=O)c2cc(C(=O)N3CCN(C(=O)c4ccco4)CC3)sc2n(C)c1=O	i	i
COc1ccccc1C(=O)N1CCCC(c2nn(C)c(=O)n2-c2ccccc2)C1 (stereo not given)	i	i
Cc1ccc(C)c(N2CCN(c3ccc(S(=O)(=O)c4ccccc4)nn3)CC2)c1	i	+
Cc1nc(NCCNC(=O)Nc2ccc3ccccc3c2)cc(N2CCOCC2)n1	i	.
O=C(Nc1ccc([N+](=O)[O-])cc1)C(=O)N1CCN(c2ccc(F)cc2)CC1	.	+
COc1ccccc1NC(=O)c1nn(-c2ccc(F)cc2)cc1OCc1ccccc1	i	+
Cc1ccc(S(=O)(=O)CCC(=O)Nc2cc(C)nn2C(C)C)cc1	i	i
COc1ccc(-c2ccc(SCC(=O)Nc3ccccc3Cl)nn2)cc1OC	.	+
